# Measurements reported in PubChem BioAssay (NCATS).
# Inconclusive results are not listed. Where a call stands in place of a potency, no number is given. Values without a mark were called inactive. Activity calls are given as the source filed them. Calls follow the shape of the dose curve; as a rule, active = well fitted inhibition curve with a large enough effect; inconclusive = small, poorly fitted or top-dose-only effect; inactive = no such curve, though single readings can be large or run the other way.
# Target: Rap guanine nucleotide exchange factor 4 (Homo sapiens) (UniProt Q8WZA2)
# Sequence (Q8WZA2 whole entry, looked up): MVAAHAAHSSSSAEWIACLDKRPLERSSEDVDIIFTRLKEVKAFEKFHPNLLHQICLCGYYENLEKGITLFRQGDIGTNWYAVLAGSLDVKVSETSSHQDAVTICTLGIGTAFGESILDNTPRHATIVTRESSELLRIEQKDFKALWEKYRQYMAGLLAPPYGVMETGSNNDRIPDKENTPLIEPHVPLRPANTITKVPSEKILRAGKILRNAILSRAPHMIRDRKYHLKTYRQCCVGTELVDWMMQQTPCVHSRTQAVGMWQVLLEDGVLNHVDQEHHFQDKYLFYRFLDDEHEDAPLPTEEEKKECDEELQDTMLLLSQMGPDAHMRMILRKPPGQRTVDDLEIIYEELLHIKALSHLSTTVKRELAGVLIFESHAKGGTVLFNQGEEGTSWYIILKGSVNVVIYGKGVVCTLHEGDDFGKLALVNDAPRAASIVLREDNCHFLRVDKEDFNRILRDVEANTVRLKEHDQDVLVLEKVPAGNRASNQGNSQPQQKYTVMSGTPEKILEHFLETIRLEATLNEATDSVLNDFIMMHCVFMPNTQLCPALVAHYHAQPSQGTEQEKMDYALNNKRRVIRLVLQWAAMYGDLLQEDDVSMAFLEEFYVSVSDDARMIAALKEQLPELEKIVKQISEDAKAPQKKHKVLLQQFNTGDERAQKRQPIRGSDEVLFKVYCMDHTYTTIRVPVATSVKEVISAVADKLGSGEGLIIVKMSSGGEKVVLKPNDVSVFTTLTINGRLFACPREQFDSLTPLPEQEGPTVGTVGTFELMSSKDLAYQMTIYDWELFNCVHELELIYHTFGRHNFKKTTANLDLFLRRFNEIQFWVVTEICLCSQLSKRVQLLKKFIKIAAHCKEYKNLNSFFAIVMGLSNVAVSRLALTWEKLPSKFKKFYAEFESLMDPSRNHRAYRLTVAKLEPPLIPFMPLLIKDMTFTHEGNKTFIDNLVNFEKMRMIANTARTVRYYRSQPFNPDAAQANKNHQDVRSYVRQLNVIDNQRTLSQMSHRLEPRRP
# Experiment: Confirmatory qHTS for antagonist of cAMP-regulated guanine nucleotide exchange factor 4 (EPAC2) (AID 1645885); also: nearly all actives have a fitted effect of over 25% in size; also: potency is read from the fitted curve at half-maximal effect
# Details: EPAC2 Rap1B-BODIPY-GDP exchange fluorescence, biochemical; series mostly up to 12.7 µM
row,Structure (SMILES),Potency
1,OCC[n+]1ccc(/C=C/c2c[nH]c3ccccc23)cc1,inactive
2,COc1ccc(C2c3c(ncn(CCCO)c3=N)Oc3ccc4ccccc4c32)cc1 (configuration not stated),inactive
3,CC1(C(=O)O)CCC2(C)CCC3(C)C(=CC(=O)C4C5(C)CCC(=O)C(C)(C)C5CCC43C)C2C1 (configuration not stated),inactive
4,C[C@@H](c1ccccc1)N1Cc2ccccc2Oc2cc(Br)ccc2S1(=O)=O,2.69 µM (active)
5,COc1ccccc1Oc1ccnc2cc(Cl)ccc12,inactive
6,Cc1ccc(NC(=O)c2ccc(CN3CC(=O)N4CCCCC4C3=O)cc2)c(C)c1 (configuration not stated),inactive
7,O=C1NC(=O)/C(=C/c2ccccn2)S1,inactive
8,Cc1ccc(F)c(NC(=O)/C(C#N)=C(\O)c2ccc(C(C)(C)C)cc2)c1,inactive
9,N#Cc1c(-c2ccccc2)nc(SCc2ccc(Cl)cc2)[nH]c1=O,33.8 µM (active)
10,CCOC(=O)Cn1c(=O)oc2cc(S(=O)(=O)Nc3c(C)cc(C)cc3C)ccc21,inactive
11,COc1ccc(-c2nnc(SCC(=O)c3ccco3)n2-c2ccccc2)cc1,inactive
12,O=[N+]([O-])c1cc([N+](=O)[O-])c2nonc2c1Nc1ccc(O)cc1,42.6 µM (active)
13,Cc1ccc(Cl)cc1NC(=O)c1ccccc1OCC(=O)Nc1ccc(Cl)cc1,inactive
14,CCCCCC1CCC(c2ccc(C(N)=O)cc2)CC1 (configuration not stated),inactive
15,O=CN(CCN(C=O)CN1CCCCC1)CN1CCCCC1,inactive
16,Cc1ccccc1N(CC(=O)NC1CCCC1)C(=O)c1csnn1,inactive
17,COc1cc(OC)c(CNC2CCCCCC2)cc1Br,inactive
18,COCCN(C)Cc1nc(C(c2ccccc2)c2ccccc2)no1,47.8 µM (active)
19,CCC1CCCCN1CCCNC(=O)c1ccc(CS(=O)(=O)Cc2ccccc2F)o1 (configuration not stated),inactive
20,O=C1/C(=C/c2ccc(F)cc2)SC(=S)N1NS(=O)(=O)c1ccccc1,inactive
21,Cc1nc2c(C(=O)NCCC(C)C)c[nH]n2c(=O)c1Cl,84.9 µM (active)
22,Cc1cnc(C(=O)N(c2ccc(N3CCOCC3)cc2)C2C(=O)Nc3ccccc3N=C2c2ccc(F)cc2)cn1 (configuration not stated),inactive
23,COc1ccccc1-n1c(-c2ccccc2)c[n+]2c1CCc1ccccc1-2,inactive
24,Cc1cccc(NC(=O)CN2C(=O)S/C(=C\c3ccc(O)c([N+](=O)[O-])c3)C2=O)c1,inactive
25,CCOC(=O)C1=CCN(S(=O)(=O)c2ccc(C)cc2)C1c1cccs1 (configuration not stated),inactive
26,CC1Cc2nc(SCC(=O)NCc3ccccc3)n(Cc3ccccc3)c(=O)c2S1 (configuration not stated),inactive
27,CCOC(=O)CN1C(=O)c2ccccc2Sc2ncccc21,inactive
28,O=C1S/C(=C\c2ccc(O)c([N+](=O)[O-])c2)C(=O)N1c1ccccc1Cl,47.8 µM (active)

# Target: Rap guanine nucleotide exchange factor 3 (Homo sapiens) (UniProt O95398)
# Sequence (O95398 whole entry, looked up): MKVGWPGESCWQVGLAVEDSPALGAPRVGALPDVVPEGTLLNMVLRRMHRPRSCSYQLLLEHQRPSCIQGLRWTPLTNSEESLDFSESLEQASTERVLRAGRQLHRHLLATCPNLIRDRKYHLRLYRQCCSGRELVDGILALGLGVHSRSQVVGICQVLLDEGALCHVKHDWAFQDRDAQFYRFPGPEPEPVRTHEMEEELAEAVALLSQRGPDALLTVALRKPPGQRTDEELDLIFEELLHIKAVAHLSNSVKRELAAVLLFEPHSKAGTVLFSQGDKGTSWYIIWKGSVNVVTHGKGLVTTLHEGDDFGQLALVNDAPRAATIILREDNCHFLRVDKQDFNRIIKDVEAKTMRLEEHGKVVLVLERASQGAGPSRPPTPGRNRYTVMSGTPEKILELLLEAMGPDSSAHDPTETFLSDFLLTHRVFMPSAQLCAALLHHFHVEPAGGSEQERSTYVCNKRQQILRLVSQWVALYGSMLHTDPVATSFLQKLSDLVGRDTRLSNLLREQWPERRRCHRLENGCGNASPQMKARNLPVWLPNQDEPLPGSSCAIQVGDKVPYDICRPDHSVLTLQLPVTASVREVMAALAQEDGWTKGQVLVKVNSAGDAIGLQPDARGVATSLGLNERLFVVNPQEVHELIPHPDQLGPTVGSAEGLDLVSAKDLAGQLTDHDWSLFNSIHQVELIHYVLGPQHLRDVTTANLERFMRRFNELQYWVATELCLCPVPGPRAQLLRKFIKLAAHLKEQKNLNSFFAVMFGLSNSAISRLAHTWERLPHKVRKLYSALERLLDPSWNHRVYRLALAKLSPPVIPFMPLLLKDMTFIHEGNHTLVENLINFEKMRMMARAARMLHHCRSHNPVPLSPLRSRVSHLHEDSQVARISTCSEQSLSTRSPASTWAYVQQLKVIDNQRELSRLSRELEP
# Experiment: Counterscreen qHTS for antagonist of cAMP-regulated guanine nucleotide exchange factor 3 (EPAC1) (AID 1645888);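 also: fluorescence loss as bound BODIPY-GDP is released from Rap1B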
# Details: Rap1B-BODIPY-GDP nucleotide exchange, fluorescence; series mostly up to 154 µM
# Procedure, shortened: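 Rap1B-BODIPY-GDP 250 nM + GDP 50 uM; cpds 7-pt, final 9.74 nM–152 uM (activator mode) or from 7.32 nM upwards (inhibitor mode); RT; FI 480/540 nm at 5 and 30 min, then ± cAMP, reread.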
Structure (SMILES),Potency,"activity change, negative = inhibition"
Cc1nn(CCc2nn[nH]n2)c2nc(-c3ccc(C4CCCCC4)cc3)cc(C(F)(F)F)c12,inactive,
O=C(NS(=O)(=O)c1ccc2ccc(S(=O)(=O)NCCSc3ccccc3)cc2c1)c1cccc2ccccc12,inactive,
CCOC(=O)C1CCCN(C(=O)C(C)(C)Oc2ccc(Cl)cc2)C1 (configuration not stated),inactive,
O=C(CNC(=O)c1sc2ccccc2c1Cl)Nc1ccccc1F,,-19.6% [at 30.8 µM]
CCOc1c(OC)cccc1C1CC(=O)Nc2cc3c(cc21)OCCO3 (configuration not stated),inactive,
Cc1ccc(S(=O)(=O)/N=C2\C=C(Nc3cccc(C(=O)O)c3)C(=O)c3ccccc32)c(C)c1,inactive,
CS/C(N)=N/N=C/c1c(O)ccc2ccccc12,inactive,
CC(=O)c1c(C(C)=O)c(C)n(-c2nc(-c3ccccc3)c(C)s2)c1C,inactive,
CC(C)CNC(=O)c1c(-c2ccccc2)c(-c2ccccc2)nn(C)c1=O,inactive,
O=C1CSC2(C(=O)N(Cc3cccc(C(F)(F)F)c3)c3ccccc32)N1c1ccc(F)c(F)c1 (configuration not stated),inactive,
O=[N+]([O-])c1ccc(Cc2ccccn2)c([N+](=O)[O-])c1,inactive,
OCC[n+]1ccc(/C=C/c2c[nH]c3ccccc23)cc1,inactive,
COc1ccc(C2c3c(ncn(CCCO)c3=N)Oc3ccc4ccccc4c32)cc1 (configuration not stated),,0.394% [at 30.8 µM]
CC1(C(=O)O)CCC2(C)CCC3(C)C(=CC(=O)C4C5(C)CCC(=O)C(C)(C)C5CCC43C)C2C1 (configuration not stated),inactive,
C[C@@H](c1ccccc1)N1Cc2ccccc2Oc2cc(Br)ccc2S1(=O)=O,inactive,
COc1ccccc1Oc1ccnc2cc(Cl)ccc12,,3.13% [at 30.8 µM]
Cc1ccc(NC(=O)c2ccc(CN3CC(=O)N4CCCCC4C3=O)cc2)c(C)c1 (configuration not stated),inactive,
O=C1NC(=O)/C(=C/c2ccccn2)S1,inactive,
Cc1ccc(F)c(NC(=O)/C(C#N)=C(\O)c2ccc(C(C)(C)C)cc2)c1,,8.44% [at 30.8 µM]
N#Cc1c(-c2ccccc2)nc(SCc2ccc(Cl)cc2)[nH]c1=O,inactive,

Structure (SMILES),Potency,"activity change, negative = inhibition"
CCOC(=O)Cn1c(=O)oc2cc(S(=O)(=O)Nc3c(C)cc(C)cc3C)ccc21,,-16.5% [at 30.8 µM]
COc1ccc(-c2nnc(SCC(=O)c3ccco3)n2-c2ccccc2)cc1,,-13.6% [at 30.8 µM]
O=[N+]([O-])c1cc([N+](=O)[O-])c2nonc2c1Nc1ccc(O)cc1,inactive,
Cc1ccc(Cl)cc1NC(=O)c1ccccc1OCC(=O)Nc1ccc(Cl)cc1,,-9.99% [at 30.8 µM]
CCCCCC1CCC(c2ccc(C(N)=O)cc2)CC1 (configuration not stated),inactive,
O=CN(CCN(C=O)CN1CCCCC1)CN1CCCCC1,inactive,
Cc1ccccc1N(CC(=O)NC1CCCC1)C(=O)c1csnn1,,-9.99% [at 30.8 µM]
COc1cc(OC)c(CNC2CCCCCC2)cc1Br,inactive,
COCCN(C)Cc1nc(C(c2ccccc2)c2ccccc2)no1,inactive,
CCC1CCCCN1CCCNC(=O)c1ccc(CS(=O)(=O)Cc2ccccc2F)o1 (configuration not stated),inactive,
O=C1/C(=C/c2ccc(F)cc2)SC(=S)N1NS(=O)(=O)c1ccccc1,inactive,
Cc1nc2c(C(=O)NCCC(C)C)c[nH]n2c(=O)c1Cl,inactive,
Cc1cnc(C(=O)N(c2ccc(N3CCOCC3)cc2)C2C(=O)Nc3ccccc3N=C2c2ccc(F)cc2)cn1 (configuration not stated),inactive,
COc1ccccc1-n1c(-c2ccccc2)c[n+]2c1CCc1ccccc1-2,inactive,
Cc1cccc(NC(=O)CN2C(=O)S/C(=C\c3ccc(O)c([N+](=O)[O-])c3)C2=O)c1,inactive,
CCOC(=O)C1=CCN(S(=O)(=O)c2ccc(C)cc2)C1c1cccs1 (configuration not stated),,6.49% [at 30.8 µM]
CC1Cc2nc(SCC(=O)NCc3ccccc3)n(Cc3ccccc3)c(=O)c2S1 (configuration not stated),,0.448% [at 30.8 µM]
CCOC(=O)CN1C(=O)c2ccccc2Sc2ncccc21,inactive,
O=C1S/C(=C\c2ccc(O)c([N+](=O)[O-])c2)C(=O)N1c1ccccc1Cl,inactive,
